Source: PubChem BioAssay
KCNQ2 inh: rat KCNQ2 potassium channel inhibitors, primary screen, cell-based, CHO-K1, FluxOR thallium flux, B-score. 20 min; active compounds read low. actives 1.1% (n = 310,000). Potassium voltage-gated channel subfamily KQT member 2 (Rattus norvegicus), O88943. B-score at 10 µM;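 active = fluorescence ratio B-score at most minus 3 library SDs, with starting brightness B-score within 2 library SDs, cut at about -5.5 in these data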
Target sequence (O88943 whole entry, looked up): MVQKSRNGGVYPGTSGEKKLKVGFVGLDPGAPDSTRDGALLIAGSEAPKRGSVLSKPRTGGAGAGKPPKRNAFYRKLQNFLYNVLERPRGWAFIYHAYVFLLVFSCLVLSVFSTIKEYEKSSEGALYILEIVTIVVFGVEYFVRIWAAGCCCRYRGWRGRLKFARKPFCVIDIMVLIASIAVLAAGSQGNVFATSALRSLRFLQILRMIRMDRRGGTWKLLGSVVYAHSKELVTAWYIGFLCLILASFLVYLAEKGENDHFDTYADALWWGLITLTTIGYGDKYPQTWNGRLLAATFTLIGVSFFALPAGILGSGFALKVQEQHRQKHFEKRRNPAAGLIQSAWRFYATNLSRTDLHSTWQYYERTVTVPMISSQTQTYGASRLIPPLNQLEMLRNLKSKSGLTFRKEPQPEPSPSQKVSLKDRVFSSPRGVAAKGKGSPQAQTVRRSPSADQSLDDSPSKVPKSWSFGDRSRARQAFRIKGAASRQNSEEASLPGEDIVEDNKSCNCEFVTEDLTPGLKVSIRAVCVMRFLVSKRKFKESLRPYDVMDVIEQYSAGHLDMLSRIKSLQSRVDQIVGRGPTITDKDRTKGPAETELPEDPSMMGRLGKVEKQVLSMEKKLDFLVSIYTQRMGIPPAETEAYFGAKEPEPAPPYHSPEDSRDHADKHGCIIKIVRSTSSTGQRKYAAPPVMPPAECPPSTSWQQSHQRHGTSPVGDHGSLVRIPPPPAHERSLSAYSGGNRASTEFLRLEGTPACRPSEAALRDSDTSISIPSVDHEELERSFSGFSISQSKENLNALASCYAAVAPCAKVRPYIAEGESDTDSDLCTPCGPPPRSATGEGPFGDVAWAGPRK
KCNQ2 enhance: potentiators of rat KCNQ2 potassium channel; Potassium voltage-gated channel subfamily KQT member 2 (Rattus norvegicus), O88943; actives 0.54% (n = 310,000); B-score at 10 µM; CHO-K1 KCNQ2, FluxOR thallium flux fluorescence; active compounds read high; AID 2239, 2010;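 active = fluorescence ratio B-score at least 3 SD of library B-scores, with initial fluorescence B-score within 3 of them, cut at about 5.3 in these data; same plate scores as AID 2156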;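 note: B-score of peak minus minimum over baseline fluorescence ratio after K+ and Tl+ stimulus; positive B-score means potentiation of KCNQ2 with more thallium influx and brighter signal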
KCNQ2 block conf: rat KCNQ2 potassium channel inhibitors, confirmation, cell-based, thallium flux | KCNQ2-expressing cells, inhibition; active compounds read low | shares compounds with KCNQ2 inh | AID 493025, 2011 | activity change, negative = inhibition, % at 10 µM | actives 57% (n = 1,000);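 note: 0% = vehicle wells and values are ratio percent relative to vehicle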
KCNQ1 spec: human KCNQ1 channel inhibition, counter-screen for KCNQ2 inhibitor project, cell-based, FluxOR thallium flux; shares compounds with KCNQ2 inh; KCNQ1-expressing cells, FluxOR thallium flux fluorescence; active compounds read low; activity change, negative = inhibition, % at 10 µM; actives 15% (n = 1,000); AID 493026, 2011;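 active = activity change at least 3 SD of negative controls below their mean in both duplicate wells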;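 note: CHO cells stably transfected with KCNQ1 and depolarized by potassium stimulus; peak minus minimum fluorescence over baseline after thallium addition; 0% = vehicle negative control and -100% = blank without thallium stimulus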
CHO parental ctr: thallium flux change in parental CHO cells, counter-screen for KCNQ2 inhibitor project; active compounds read low; actives 14% (n = 1,000); activity change, % at 10 µM; shares compounds with KCNQ2 inh;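 note: 0% = vehicle negative controls with stimulus buffer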
KCNQ2 patch conf: rat KCNQ2 channel inhibitors, confirmation, cell-based, automated patch clamp, single concentration | shares compounds with KCNQ2 inh | KCNQ2-expressing cells, automated patch clamp current | calls only at 10 µM | actives 49% (n = 550) | AID 588531, 2011
* hit, by the source's call. Only some compounds are listed: those with a hit (about 1.6% of all), similar ones and a draw of the others. Unless noted, the rule behind the calls is not given here.

What do the screens show for `CC1CCN(C(=O)CSC2=NS(=O)(=O)c3cc(F)ccc3N2)CC1`?
KCNQ2 inh: inactive; KCNQ2 enhance: 0.85

Results for COc1ccc(CCN(C)C(=O)c2cc(-c3ccccc3)nc3ccc(C)cc23)cc1OC ?
KCNQ2 inh: -7.1*; KCNQ2 enhance: -7.1; KCNQ2 block conf: -34%*; KCNQ1 spec: -34%*; CHO parental ctr: -26%*; KCNQ2 patch conf: active

How did Cc1ccccc1NC(=O)c1sc(Cl)nc1-c1ccccc1 do in these assays?
KCNQ2 inh: -8.7*; KCNQ2 enhance: -8.7; KCNQ2 block conf: inactive; KCNQ1 spec: inactive; CHO parental ctr: inactive

What do the screens show for `c1ccc(COc2ccccc2CNC2CCCC2)cc1`?
KCNQ2 inh: inactive; KCNQ2 enhance: 2.2

Results for O=C(Nc1ccccc1N1CCOCC1)c1cc2ccccc2o1 ?
KCNQ2 inh: inactive

How did O=C(O)CSc1nnc(-c2cccc(S(=O)(=O)N3CCOCC3)c2)n1-c1cccc(Cl)c1 do in these assays?
KCNQ2 inh: inactive

Results for Cc1ccccc1CSc1nnc(-c2cccs2)n1Cc1ccco1 ?
KCNQ2 inh: -9.9*; KCNQ2 enhance: -9.9; KCNQ2 block conf: inactive; KCNQ1 spec: inactive; CHO parental ctr: inactive

What do the screens show for `CCN(CC)CCCNC(=S)N(CCO)Cc1cc2cc3c(cc2[nH]c1=O)OCCO3`?
KCNQ2 inh: inactive

Results for CN1CCN(c2cc(N3CCc4ccccc4C3)c(F)cc2[N+](=O)[O-])CC1 ?
KCNQ2 inh: -6.8*; KCNQ2 enhance: -6.8; KCNQ2 block conf: inactive; KCNQ1 spec: inactive; CHO parental ctr: inactive

What do the screens show for `CC(=O)NCC(=O)OCC(=O)c1ccc(C)c(C)c1`?
KCNQ2 inh: inactive

Results for Cc1ccc(C(=O)Nc2ccc(N3CCOCC3)cc2N2CCOCC2)cc1 ?
KCNQ2 inh: inactive

How did CC(C)C(C)NC(=O)COc1ccc(S(=O)(=O)N2CCOCC2)cc1Cl (centres undefined) do in these assays?
KCNQ2 inh: inactive; KCNQ2 enhance: 1.1

What do the screens show for `CC(C)=CCN1CCN(Cc2cnc(-c3ccccc3)s2)CC1CCO` (centres undefined)?
KCNQ2 inh: inactive

Results for COC(=O)CN(C)C(=O)c1ccc2nc(Cc3cccc(Cl)c3)oc2c1 ?
KCNQ2 inh: inactive

Results for CCN(CC)C(=O)C1CCCN(C(=O)c2oc3ccc(C)cc3c2C)C1 (centres undefined) ?
KCNQ2 inh: -7*; KCNQ2 enhance: -7; KCNQ2 block conf: inactive; KCNQ1 spec: inactive; CHO parental ctr: inactive

Results for Cc1nn(-c2ccccc2Cl)c(Cl)c1/C=N/Nc1cccc(C(=O)O)c1 ?
KCNQ2 inh: inactive; KCNQ2 enhance: 5.2

How did Cc1ccccc1C(=O)Oc1cccc(Nc2ncnc3ccccc23)c1 do in these assays?
KCNQ2 inh: -9.6*; KCNQ2 enhance: -9.6; KCNQ2 block conf: inactive; KCNQ1 spec: inactive; CHO parental ctr: inactive

What do the screens show for `CCOc1ccc2nc(SCC(=O)Nc3ccc(S(=O)(=O)N4CCCC4)cc3)c(C)cc2c1`?
KCNQ2 inh: -8.5*; KCNQ2 enhance: -8.5; KCNQ2 block conf: inactive; KCNQ1 spec: inactive; CHO parental ctr: inactive

What do the screens show for `NNC(=O)CN1C(=O)Nc2ccc(Cl)cc2C1c1ccccc1` (centres undefined)?
KCNQ2 inh: inactive; KCNQ2 enhance: 2.3

What do the screens show for `NC(=NC(=O)c1ccc(Cl)cc1)N1N=CCC1c1ccccc1` (centres undefined)?
KCNQ2 inh: inactive

How did CCNc1nc(NCC)n2c(SC(C(=O)Nc3cc(C)ccc3C)c3ccccc3)nnc2n1 (centres undefined) do in these assays?
KCNQ2 inh: inactive

Results for N#CC(C#N)=C1C=CC=CN1/C(=C\c1ccccc1)C(=O)c1cccs1 ?
KCNQ2 inh: -10*; KCNQ2 enhance: -10; KCNQ2 block conf: inactive; KCNQ1 spec: inactive; CHO parental ctr: inactive

Results for CN(C)c1ccc(NC(=O)CN2C(=O)CC(c3ccccc3)=Nc3ccccc32)cc1 ?
KCNQ2 inh: inactive; KCNQ2 enhance: 1.9
